Sampled rows, rich in hits. Any-hit rate of the full collection: about 5.2%.
SMARCA2 act – SMARCA2 (BRM) function activators, primary screen, cell-based, luminescence, high throughput; activation, % at 9.1 µM; 370,000 tested, 1% active; AID 652017, 2013; MG213 cells, MMTV-luciferase reporter, dexamethasone, overnight; in the data active = activation above about 7.8%
Vif imaging – HIV Vif self-association inhibitors, primary screen, imaging, HEK293T, single point; HEK293T cells, Vif self-association by quenched fluorescence, 24 h; inhibition, % at 7.49 µM; 340,000 tested, 0.35% active; in the data active = inhibition above about 50%, passing the limit was not always enough
SKN-1 block – suppressors of acrylamide-induced Pgst-4::GFP reporter in worms, primary screen, SKN-1 inhibitor project, whole organism, uHTS, GFP/RFP fluorescence ratio, strain VP596; AID 624304, 2012; C. elegans VP596 Pgst-4::GFP/RFP ratio, 24 h; 360,000 tested, 0.49% active; inhibition, % at 21.8 µM;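 active = interference check ratio from 0.5 to 1.5 plus GFP to RFP signal ratio inhibition reaching or exceeding a fixed threshold, cut at about 30% in these data, passing the limit was not always enough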
esBAF inh – Bmi1 luciferase reporter increase in mESCs, primary screen, esBAF inhibitor project, mouse ES cells, Bmi1 luciferase knock-in, single point; 24 h; 100% = twice the neutral-well signal; reporter increase, % at 12.5 µM; 350,000 tested, 2% active; AID 602393, 2012; in the data active = activation above about 40%;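 note: a rise in the Bmi1 reporter signal indicates esBAF inhibition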
GRIN3A LBD mod – binders of NR3A ligand-binding domain, primary screen, biophysical, differential scanning fluorimetry, uHTS. Glutamate receptor ionotropic, NMDA 3A (GRIN3A) ligand-binding domain. NR3A LBD differential scanning fluorimetry, Tm shift; 0% = protein alone, 100% = glycine-bound protein. Tm shift relative to glycine control, % at 25 µM. 340,000 tested, 2.5% active. AID 1259313, 2017;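 active = melting temperature shift of at least 10% of the positive control shift, at one fixed dose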
NadD inh – inhibitors of S. aureus NadD, primary screen, biochemical, colorimetric, uHTS; Nicotinate-nucleotide adenylyltransferase NadD (Staphylococcus aureus N315); purified NadD enzyme, colorimetric absorbance read-out; inhibition, % at 20 µM; 360,000 tested, 0.78% active; AID 602399, 2012; in the data active = inhibition above about 26%
Hits are given with their value.

O=C(C[C@H]1CC[C@H]2[C@@H](COC[C@H](O)CN2Cc2ccc3c(c2)OCO3)O1)N1CCCCC1 was read as esBAF inh inactive.
Screening CCc1ccc(NC(=O)COC(=O)/C(=C/c2ccccc2OC)c2ccccc2)cc1 returned SMARCA2 act inactive, Vif imaging inactive, SKN-1 block inactive, esBAF inh inactive, GRIN3A LBD mod 23.0 and NadD inh inactive.
For Cc1c(C(=O)N2C[C@@H](C)O[C@@H](C)C2)oc2c(F)cccc12 the results were SMARCA2 act inactive, Vif imaging inactive, SKN-1 block inactive, esBAF inh 70, GRIN3A LBD mod inactive and NadD inh inactive.
For O=C(N[C@@H]1CC[C@H](CCn2cc(C3(O)CCCC3)nn2)O[C@@H]1CO)c1ccccc1F the results were esBAF inh inactive.
For COCCNC(=O)C[C@@H]1C[C@@H]2c3cc(NS(C)(=O)=O)ccc3O[C@@H]2[C@@H](CO)O1 the results were esBAF inh inactive.
Screening COCC#Cc1ccc([C@H]2[C@@H](CO)N3CCCCN(C(=O)Nc4cc(F)ccc4F)C[C@H]23)cc1 returned esBAF inh inactive.
Screening CNc1ccc(C=C2C=Cc3ccccc32)cc1 returned SMARCA2 act inactive, Vif imaging inactive, SKN-1 block 82, esBAF inh inactive, GRIN3A LBD mod inactive and NadD inh inactive.
COc1cc(OC)cc(C(=O)NC(=S)Nc2ccc(NC(=O)c3ccco3)cc2)c1 was read as SMARCA2 act inactive, Vif imaging inactive, SKN-1 block inactive, GRIN3A LBD mod 18 and NadD inh inactive.
For CCCN(C)C[C@H]1OCCCC[C@@H](C)Oc2ccc(NS(=O)(=O)c3ccc(OC)cc3)cc2C(=O)N([C@@H](C)CO)C[C@H]1C the results were esBAF inh inactive.
`Oc1oc(-c2ccccc2)nc1C=Nc1ccccc1` gave SMARCA2 act inactive, Vif imaging inactive, SKN-1 block inactive, GRIN3A LBD mod inactive and NadD inh inactive.
For Oc1cc(CNC2CCCCC2)c(O)cc1CNC1CCCCC1 the results were SMARCA2 act inactive, Vif imaging inactive, SKN-1 block inactive, esBAF inh inactive, GRIN3A LBD mod inactive and NadD inh 30.8.
Screening CCCc1cc(C(=O)Nc2cc(Cl)ccc2O)no1 returned SMARCA2 act inactive, Vif imaging inactive, SKN-1 block inactive, esBAF inh 82.7, GRIN3A LBD mod inactive and NadD inh inactive.
CCOc1ccc(S(=O)(=O)N2CCC(C(=O)N3CCCCCC3)CC2)cc1Cl was read as SMARCA2 act inactive, Vif imaging inactive, SKN-1 block inactive, esBAF inh inactive, GRIN3A LBD mod 12.6 and NadD inh inactive.
C[C@H](CO)N1C[C@H](C)[C@@H](CN(C)C(=O)C2CCCCC2)OCCCC[C@H](C)Oc2ccc(NC(=O)Nc3ccc4c(c3)OCO4)cc2C1=O was read as esBAF inh inactive.
Screening CO[C@H]1CN(C)C(=O)c2ccc(NC(=O)Nc3ccc4c(c3)OCO4)cc2OC[C@@H](C)NC[C@@H]1C returned esBAF inh 56.
COc1ccc(NC(=O)Nc2ccc3c(c2)[C@H]2C[C@@H](CC(=O)N4CCN(C)CC4)O[C@H](CO)[C@H]2O3)cc1 was read as esBAF inh inactive.
`CC(=O)c1c(C)[nH]c(C(=O)OCC(=O)c2ccc(C)s2)c1C` gave SMARCA2 act inactive, Vif imaging inactive, SKN-1 block inactive, esBAF inh 56, GRIN3A LBD mod inactive and NadD inh inactive.
`CNC(=O)C[C@@H]1CC[C@H]2[C@@H](COC[C@@H](O)CN2Cc2ccc(Cl)c(Cl)c2)O1` gave esBAF inh inactive.
